# Measured values from the supplement of paper PMC10338343.
# ± gives the standard deviation. Whole data set: some 3,000 sequences, median “pre-steady-state target cleavage rate” near 0.0079, cut for the highest 2% near 0.2. What follows is part of a selection rich in the highest values, with near analogues and random picks from the rest.
# Test system: MILI (PIWIL2) piRISC loaded with piRNA #2 (26 nt)
# Assay: pre-steady-state target cleavage rate (min^-1); MIWI and MILI are mouse PIWI proteins and EfPiwi is from a freshwater sponge; tags in brackets are library labels; higher = faster piRNA-guided slicing of the target
# Conditions: guide: piRNA #2 5'p-UUAGGUAACCCAGUAGAUCCAGAGGA; auxiliary factor: 500 nM mouse GTSF1
# Procedure: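 Cleave-'n-Seq: a library of target RNAs (target site embedded in constant flanks, ACAGCATTCCGCGTTAGTGATATCCG... 5' flank; DNA-blocked outside the site) at 0.1 nM was incubated with 1 nM active mouse MILI or MIWI piRISC (synthetic 5'-monophosphorylated piRNA guide) with or without 500 nM mouse GTSF1 at 33 °C for 1 min to 16 h. Uncleaved targets were sequenced and normalised to non-target controls, and the pooled three trials were fitted to a burst-and-steady-state model to give the pre-steady-state cleavage rate (min^-1; k3 is constrained to at most 1e-4). Sequence is the target site only; target names encode pairing extent (gX:gY) and contiguous / 1-mismatch / 2-mismatch / bulge geometry. Fits with R² ≤ 0 are excluded.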
row,Sequence,pre-steady-state target cleavage rate
1,CUUAUCCUCUGGUACUACUGGGUUACCUAA,0.754 ± 0.23
2,CUUAUCCUCUGGAUCUACUGGGUUUGCUAA,0.216 ± 0.041
3,CUUAACGUCUGCAUCUACUGGGUUACCUAA,0.126 ± 0.02
4,CUUAACCUCUGGAACUACUGGGUUACGUAA,0.118 ± 0.051
5,CUUAACCUCUGGAUCUACUGGGUUUCCUUA,0.225 ± 0.066
6,CUUAAGGUCUGGAUCUACUGGGUUACCUGAA,0.0831 ± 0.035
7,CUUAGCCUCUGGAUCUACUGGGUUACCUAA,0.218 ± 0.05
8,CUUAUCCUCUGCAUCUACUGGGUUACCUAA,0.275 ± 0.056
9,CUUAAGCUCUGGAUCUACUGGGUUUCGUAA,0.0193 ± 0.0086
10,CUUAACCUCUGGUCUACUGGGUUACCUAA,0.333 ± 0.11
11,CUUAAGGAGAGGAUCUACUGGGUUACCUAA [g2:g20:cont:t1A],0.0156 ± 0.0072
12,CUUAAGCUCAGGAUCUACUGGGUUUCCUAA,0.0265 ± 0.01
13,CUUAUCCUGUGGAUCUACUGGGUUACGUAA,0.0102 ± 0.0038
14,CUUAAGCUCUGGAUCUACUGGGUUCCCUAA,0.0477 ± 0.017
15,CUUAAGGUCUGGAACUUCUGGGUUACCUAA,0.0253 ± 0.015
16,CUUAUCCUCUGGAUCUACUGGGUUACCUGAA,0.384 ± 0.17
17,CUUAAGGACUGGAUCUACUGGGUUACCUUAA,0.0243 ± 0.014
18,CUUAUCCUCUGGAUCUAGUGGGUUUCCUAA,0.055 ± 0.016
19,CUUAACCUCUGGAUCUACUGGGUUUCGUAA,0.128 ± 0.044
20,CUUAAGCACUGCAUCUACUGGGUUACCUAA,0.0725 ± 0.015
21,CUUAAGGUCUGGAUCUACUGGGUUACCUAU [g2:g23:cont:t1U],0.101 ± 0.014
22,CUUAAGGAGUGGAUCUAGUGGGUUACCUAA,0.0231 ± 0.0069
23,CUUAUCCUCUGCAUCUACUGGGUUACCAAA,0.408 ± 0.12
24,CUUAAGGAGUAGGAUCUACUGGGUUACCUAA,0.00494 ± 0.0041
25,CUUAAGCUCUGGAUCUUCUGGGUUUCCUAA,0.0561 ± 0.017
26,CUUAUCCUCUCGAUCUACUCGGUUACCUAA,0.0053 ± 0.0015
27,CUUAACCUCUGGAUCUUCUGGGUAACCUAA,0.0414 ± 0.016

row,Sequence,pre-steady-state target cleavage rate
1,CUUAAGGACUGGAUCUACAGGGUUACCAAA,0.0404 ± 0.0091
2,CUUAAGCUGACGAUCUACUGGGUUACCUAA,0.0365 ± 0.015
3,CUUAAGGUCUGCAUCUACUGGGUUACCAAA,0.0157 ± 0.0062
4,CUUAAGCUGCUGGAUCUACUGGGUUACCUAA,0.0417 ± 0.015
5,CUUAAGGAGACCUACUACUGGGUUACACUAA,< 0.0001
6,CUUAAGCUCUGGAUCUAGUGGGUUACCUAA,0.0282 ± 0.0073
7,CUUAUCCUCUGGAUCUACUGGGUUACGCUAA,0.174 ± 0.026
8,CUUAACCUCUGGAACUACUGGGUAACCUAA,0.06 ± 0.024
9,CUUAAGCCUCUGGAUCUACUGGGUUACCUAA,0.146 ± 0.043
10,CUUAAGCUCUGCAUCUACUGGGUUUCCUAA,0.0656 ± 0.022
11,CUUAAGCUCUGUAUCUACUGGGUUACCUAA,0.0444 ± 0.0099
12,CUUAUCCUCUGCAUCUACUGGGUUACGUAA,0.483 ± 0.2
13,CUUAACCUCUGCAUCUACUGGGUUACCAAA,0.173 ± 0.055
14,CUUAUCCUCUGGAUCUACUGGGUUACCUA,0.159 ± 0.032
15,CUUAAGCUCUGGAUCUACUGGGUUCACCUAA,0.0506 ± 0.017
16,CUUAAGGAGUGGAUCUACUGGGUUACCGUAA,0.0155 ± 0.0079
17,CUUAACCUCUGGAUCUACGGGGUUACCUAA,0.0813 ± 0.012
18,CUUAUCCUCUCCUUCUACUGGGUUACCUAA,0.106 ± 0.023
19,CUUAACCUCUGGAUCUACUGGGAUACCUUA,0.0634 ± 0.023
20,CUUAACCUCUGGAUCUACUGGGUUACCAUAA,0.13 ± 0.03
21,CUUAUCCUCUGGAUCACUGGGUUACCUAA,0.0129 ± 0.0061
22,CUUAACCUCUGGAACUACUGGGUUUCCUAA,0.311 ± 0.14
23,CUUAAGGAGACCUUCUACUGGGGUACCUAA,< 0.0001
24,CUUAUCCUCUGGUUCUAGUGGGUUACCUAA,0.134 ± 0.028
25,CUUAACCUCUGGAUCUACUGGGUUAGCCUAA,0.15 ± 0.035
26,CUUAAGGAGUGGAUCUACUGGGUUACCUAG [g2:g21:cont:t1G],0.0456 ± 0.013
27,CUUAUCCUCUGGUAUCUACUGGGUUACCUAA,1.05 ± 0.33

row,Sequence,pre-steady-state target cleavage rate
1,CUUAAGGAGUGGAUCUACUGGGUCUACCUAA,0.00823 ± 0.0039
2,CUUAUCCUCUGGAUGUAGUGGGUUACCUAA,0.0679 ± 0.01
3,CUUAACCACUGGAUCAACUGGGUUACCUAA,0.0515 ± 0.014
4,CUUAACCUCUGGAUCUACUGGGUUUGCUAA,0.305 ± 0.066
5,CUUAACCUCUGGAGCUACUGGGUUACCUAA,0.226 ± 0.049
6,CUUAAGGAGUGGAUCUUCUGGGUUACCUUA,0.014 ± 0.007
7,CUUAAGCACUGGAUCUACUGGGUUACCUAA,0.113 ± 0.02
8,CUUAUCCUCUGGAUCUACUGGGUAACCUAA,0.0929 ± 0.021
9,CUUAUCCUCUGGCAUCUACUGGGUUACCUAA,2.56 ± 1.7
10,CUUAUCCUCUGGAUCUACUGGGUUCCCUAA,0.321 ± 0.13
11,CUUAAGCUCUGGAGCUACUGGGUUACCUAA,0.0783 ± 0.014
12,CUUAAGCUCUGGAUCUACUGGGUUUCCUAA,0.107 ± 0.025
13,CUUAACCUCUGGAACUACUGGGUUACCUAA,0.133 ± 0.03
14,CUUAACCUCUGGUAUCUACUGGGUUACCUAA,0.584 ± 0.19
15,CUUAUCCUCUGUAUCUACUGGGUUACCUAA,0.0865 ± 0.015
16,CUUAACCUCUGGUUCUACUGGGUUACCUAA,0.141 ± 0.031
17,CUUAUCCUCUGGAUCUACUGGGGUUACCUAA,0.0435 ± 0.012
18,CUUAAGGAGUGGAUCUUCAGGGUUACCUAA,0.0231 ± 0.0065
19,CUUAUCCUCUGCAUCUACUGCGUUACCUAA,0.0198 ± 0.0066
20,CUUAUCCUCUGGAUCUACAGGGUUACCUAA,0.119 ± 0.016
21,CUUAAGCUCAGGAUCUACUGGGUAACCUAA,0.0259 ± 0.0088
22,CUUACCCUCUGGAUCUACUGGGUUACCUAA,0.11 ± 0.016
23,CUUAACGUCUGGAUCUACUGGGUUACCUUA,0.0827 ± 0.015
24,CUUAUCCUCUGGAUCUACUGGGUAUCCUAA,0.0336 ± 0.014
25,CUUAACCUCUGCAUCUACUGGGUUUCCUAA,0.14 ± 0.059
